CYP2C9 inhib: human CYP2C9 inhibition | CYP2C9 Supersomes, luciferin-H conversion, luminescence | AID 777 | inhibition, % at 5 µM | P11712 | 20% of 96,000 active;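 active = blocking of liver enzyme CYP2C9 beyond about 50% at 5 µM, limit read from the data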
CYP2C9 activ: activators of human CYP2C9; activation factor at 5 µM; recombinant CYP2C9, luciferin-H conversion, luminescence; hits give high values; factor 1 = untreated enzyme, 0 = blocked; AID 1024; 1.4% of 96,000 active;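 active = activation factor of 2 or more for CYP2C9 at a 5 µM dose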;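 note: 0 = sulfaphenazole-blocked wells and 1 = vehicle-only wells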
CYP2C19 activ: cytochrome P450 2C19 (human) activation; P33261; activation factor at 5 µM; 96,000 tested, under 10 active; recombinant CYP2C19, luciferin-H EGE luminescence; hits give high values; 0 = fully inhibited enzyme, 1 = untreated enzyme;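 active = activation factor of at least 2 at 5 µM in the primary screen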;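 note: 0 = wells with 2.5 mM tranylcypromine and 1 = vehicle-only wells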
Target sequence (P33261 whole entry, looked up): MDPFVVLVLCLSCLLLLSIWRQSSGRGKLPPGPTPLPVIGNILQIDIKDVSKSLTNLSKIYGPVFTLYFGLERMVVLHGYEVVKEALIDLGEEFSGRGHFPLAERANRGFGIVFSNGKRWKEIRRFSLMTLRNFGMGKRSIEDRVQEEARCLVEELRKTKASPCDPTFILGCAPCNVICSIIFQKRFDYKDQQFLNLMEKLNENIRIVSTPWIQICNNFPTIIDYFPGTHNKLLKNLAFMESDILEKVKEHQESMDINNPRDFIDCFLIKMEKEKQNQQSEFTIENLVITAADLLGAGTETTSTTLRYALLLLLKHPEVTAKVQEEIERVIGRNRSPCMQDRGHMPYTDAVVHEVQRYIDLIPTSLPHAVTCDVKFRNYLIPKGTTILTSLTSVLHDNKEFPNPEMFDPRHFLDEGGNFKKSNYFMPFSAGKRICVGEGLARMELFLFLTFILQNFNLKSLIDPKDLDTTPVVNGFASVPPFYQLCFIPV
MRP1 act: activators of MRP-1; 0.61% of 140,000 active; H69AR cells + doxorubicin, viability rescue, CellTiter-Glo; viability increase, % at 10 µM;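 active = viability gain under doxorubicin at or above a set limit, the compound median plus 3 SD, cut at about 4.7% in these data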;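 note: MRP-1 overexpressing cells given doxorubicin 25 µM after compound pretreatment; 18-22 h compound pretreatment then 72 h with doxorubicin before readout; 0% = doxorubicin-only wells and 100% = vehicle-treated cells without doxorubicin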
CYP2C19 inh: human CYP2C19 inhibition | CYP2C19 Supersomes, luciferin-H EGE luminescence, 30 min | inhibition, % at 5 µM | P33261 | 21% of 96,000 active;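 active = CYP2C19 inhibition above a set limit at 5 µM in the primary screen, cut at about 50% in these data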;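 note: plate controls were negative control wells for no effect and 2.5 mM tranylcypromine positive control for full effect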
MRP resist rev: reverses drug resistance mediated by MRP; H69AR cells + 2 uM doxorubicin, CellTiter-Glo, 72 h; differential viability (reversal), % at 10 µM; 0.04% of 85,000 active; AID 602;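 active = viability drop by adding the cancer drug above about 55%, with treated viability meeting a 40% cutoff, limit read from the data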;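 note: viability without doxorubicin minus viability with 2 µM doxorubicin for each compound; larger differential means the compound sensitizes cells more to doxorubicin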
* hit, by the source's call; . = not tested or not shown. A selection: hits, their analogues and other compounds. The true share with any hit is near 21%.

SMILES	CYP2C9 inhib	CYP2C9 activ	CYP2C19 activ	MRP1 act	CYP2C19 inh	MRP resist rev
CSc1nccn1CC(=O)Nc1ccc(F)cc1	7	0.9	0.4	0	63*	2
CC(C)COc1cccc(C(=O)NC(=S)Nc2cccc(NC(=O)c3ccccc3Cl)c2)c1	.	.	.	-3	.	.
CCC(C)(C(=O)NC1CCCCC1)N(Cc1ccco1)C(=O)c1ccccn1 (centres undefined)	-4	1	1	0	2	-16
COc1ccc(C2=Nn3c(nnc3-c3ccco3)SC2)cc1OC	57*	0.4	0.6	-4	37	5
CC(C)CC1NC(=O)N(CC(=O)N2CCN(S(=O)(=O)c3ccc4ccccc4c3)CC2)C1=O (centres undefined)	-7	1.1	0.9	-2	11	-6
COc1cc(NC(=O)CSc2nc(C)cs2)cc(OC)c1	52*	0.5	0	-1	96*	.
O=C(NC(=S)N1CCOCC1)c1ccc([N+](=O)[O-])cc1	.	.	.	1	.	.
O=C1c2ccccc2NC2CCCCCN12 (centres undefined)	.	.	.	-3	.	5
CCOc1ccc(-n2nc3ccc(NC(=O)c4ccc5c(c4)OCCO5)cc3n2)cc1	.	.	.	-2	.	-15
CC(Sc1nc2ccccc2s1)C(=O)Nc1nnc(C(C)C)s1 (centres undefined)	66*	0.3	0.8	-1	23	-2
Cc1ccccc1CNC(=O)c1ccccc1N	-18	1.2	0.8	-2	20	17
CCOC(=O)C1CCN(S(=O)(=O)c2ccc3[nH]c(=O)oc3c2)CC1	-2	1	0.4	-1	56*	-3
CC(=NCCN1CCNCC1)C1=C(O)CC(C)(C)CC1=O	13	0.9	1	-1	2	-6
CC(=O)c1ccc(N2CCC(c3cc(-c4ccc(Cl)cc4)n[nH]3)CC2)c([N+](=O)[O-])c1	57*	0.4	0.4	-6	56*	.
CC(C)CCn1c(Br)nc2c1c(=O)n(CC(N)=O)c(=O)n2C	1	1	0.9	-1	9	.
COc1ccc(C(=O)N2CCN(c3nc4cc(C)ccc4cc3C#N)CC2)c(OC)c1	55*	0.4	1	1	-2	9
CN(C)C(=O)COC(=O)c1cc(Cl)cc(Cl)c1N	-29	1.3	0.7	-1	26	-4
CC(NC(=O)Nc1ccc(Cl)cc1)C(c1cccs1)N1CCOCC1 (centres undefined)	49	0.5	0.3	-2	68*	11
O=C(CN1C(=O)NC2(CCc3ccccc32)C1=O)Nc1cc(C(F)(F)F)ccc1N1CCOCC1 (centres undefined)	89*	0.1	0.7	.	35	13
CCOC(=O)c1cnc(SCC(=O)c2ccccc2)nc1N	25	0.8	0.2	-1	78*	11
Cc1ccc(S(=O)(=O)N2CC(O)CC2C(=O)OCC(=O)c2ccccc2Cl)cc1C (centres undefined)	.	.	.	0	.	.
c1cnc2c(SCc3ccc(-c4nnco4)cc3)cccc2c1	62*	0.4	0.1	0	86*	-9
CCCCN(CCCC)c1ccc(C(=O)c2ccccc2C(=O)O)c(O)c1	64*	0.4	0.7	-3	35	1
COc1ccc(NC(=O)CC2C(=O)N(c3cccc(OC)c3)C(=O)N2C2CCCCC2)cc1 (centres undefined)	0	1	0.9	0	8	-1
O=C(O)c1ccc(NC(CSCc2cccc(F)c2)C(=O)O)c([N+](=O)[O-])c1 (centres undefined)	62*	0.4	1.2	0	-15	12
SMILES	CYP2C9 inhib	CYP2C9 activ	CYP2C19 activ	MRP1 act	CYP2C19 inh	MRP resist rev
O=C(NC1CCCC1)C(c1ccsc1)N(C(=O)Cc1cccs1)c1ccc(F)cc1 (centres undefined)	5	0.9	0.9	-2	14	.
O=C(CSc1ccc(Cl)cc1)NC1CCCc2ccccc21 (centres undefined)	.	.	.	-1	.	.
CC1=C(C#N)C(Nc2ccc(C)cn2)(C(F)(F)F)C(=O)N1 (centres undefined)	42	0.6	0.1	-1	89*	6
N#Cc1ccc2ccn(CC(=O)NC3CCCCCC3)c2c1	27	0.7	0.4	-2	58*	12
COC(=O)c1ccccc1NC(=O)C1CCN(S(=O)(=O)c2cc(C)ccc2OC)CC1	88*	0.1	0.1	0	86*	1
O=C(CSC1=NCCS1)Nc1ccc(S(=O)(=O)N2CCCCCC2)cc1	62*	0.4	0.6	-2	39	.
CC1CCN(S(=O)(=O)c2ccc(Cl)cc2Br)CC1	-71	1.7	0.3	-1	68*	-4
Cc1c(N=Cc2cc(Br)cc(Br)c2O)cccc1C(=O)O	.	.	.	-2	.	.
C=CCN1C(=O)C(CC(=O)Nc2ccc(C)cc2)SC1=Nc1c(C)n(C)n(-c2ccccc2)c1=O (centres undefined)	66*	0.3	0.4	0	62*	17
Cc1cc(NCCCN)nc(-c2ccccc2O)n1	25	0.7	0.9	-5	10	7
COc1ccc(N(CC(=O)NC2CCCCC2)C(=O)CNC(=O)c2ccco2)cc1OC	.	.	.	-2	.	8
Cc1cc(C(=O)O)c(CCCN)s1	-8	1.1	1	0	-4	5
Cc1nc(-c2ccccc2)sc1C(=O)CSc1ccc(F)cc1	86*	0.1	0.4	0	64*	.
CC1(C)C2CCC1(C)C(NC(=O)CCN1CCCCC1)C2 (centres undefined)	62*	0.4	0.7	0	28	-12
CCCCNC(=O)CS(=O)Cc1nc(-c2ccc(C)cc2)oc1C (centres undefined)	15	0.8	1.1	-2	-7	11
COc1ccc2ccccc2c1C(=O)/C=C\c1ccoc1	.	.	.	-4	.	.
CS(=O)(=O)N(CCc1ccccc1)CC(=O)NCc1cccnc1	36	0.6	0.1	0	93*	51
Cc1c(OCc2ccc([N+](=O)[O-])cc2)ccc2c3c(c(=O)oc12)CCC3	.	.	.	-2	.	.
O=C(NCCc1ccncc1)c1ccccc1F	57*	0.4	0.2	-1	81*	1
O=C(O)/C(=C\c1ccco1)NC(=O)c1cccc2ccccc12	9	0.9	0.9	0	14	.
CC(=O)Nc1ccc(OCC(O)CN2CCN(c3cc(Cl)ccc3C)CC2)cc1 (centres undefined)	61*	0.4	0.2	-5	84*	-8
O=C(CCCOc1ccccc1)N1CCN(S(=O)(=O)c2cccs2)CC1	10	0.9	0.9	-3	13	20
O=C(Nc1cccc(C(F)(F)F)c1)/C(=C/c1ccco1)NC(=O)c1cccs1	13	0.9	0.7	-4	34	.
Cc1sc2ncnc(N(C)Cc3ccco3)c2c1C	78*	0.2	0	-2	96*	14
CCN(CC)S(=O)(=O)c1cccc(-c2nnc(SCCOc3ccccc3)o2)c1	-38	1.4	0.1	-2	94*	7
CCOC(=O)c1csc(NC(=O)CSc2nnnn2-c2ccc(OC)cc2)n1	-16	1.2	1.2	-3	-16	.
CC(C)C(=O)Nc1cccc(C(=O)OCC(=O)c2ccc(Cl)cc2Cl)c1	-163	2.6*	0.9	-1	8	.
